The values that follow come from PubChem BioAssay (NCATS).

Each structure is given as a SMILES string. Results filed as inconclusive are left out. Entries that show only a call come without a potency. A number with no mark means an inactive call. Activity calls are given as the source filed them. Calls come from the whole dose curve; as a rule, active = well fitted inhibition curve with a large enough effect; inconclusive = small, poorly fitted or top-dose-only effect, or effect the other way; inactive = flat fitted curve, though single readings scatter.
Potency is the fitted concentration of half-maximal effect.

Chain of ATP-dependent 6-phosphofructokinase (Trypanosoma brucei brucei) (O15648 whole entry, looked up): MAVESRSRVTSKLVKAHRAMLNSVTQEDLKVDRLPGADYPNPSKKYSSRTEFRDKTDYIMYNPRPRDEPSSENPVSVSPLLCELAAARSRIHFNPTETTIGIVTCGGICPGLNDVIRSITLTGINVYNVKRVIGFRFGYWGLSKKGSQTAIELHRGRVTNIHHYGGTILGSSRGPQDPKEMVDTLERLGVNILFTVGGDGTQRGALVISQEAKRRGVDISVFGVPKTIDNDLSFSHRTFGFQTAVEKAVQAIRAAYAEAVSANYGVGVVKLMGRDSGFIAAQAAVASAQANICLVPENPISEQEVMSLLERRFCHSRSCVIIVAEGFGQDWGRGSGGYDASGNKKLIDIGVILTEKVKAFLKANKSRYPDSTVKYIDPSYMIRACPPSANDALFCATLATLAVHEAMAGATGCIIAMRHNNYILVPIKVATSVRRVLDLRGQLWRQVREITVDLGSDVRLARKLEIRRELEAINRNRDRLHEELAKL

In the test the target is ATP-dependent 6-phosphofructokinase (Trypanosoma brucei brucei) (UniProt O15648). The experiment in a line: qHTS Validation Assay to Find Inhibitors of T. brucei phosphofructokinase (AID 485368). The following applies: T. brucei PFK enzyme assay, qHTS 7-point titration; series mostly up to 57.5 µM; activity change, negative = inhibition: at the top concentration. The text has this:
NIH Molecular Libraries Probe Production Network [MLPCN]
NIH Chemical Genomics Center [NCGC]
PI Name: Malcolm Walkinshaw, University of Edinburgh
Various species of the protozoan family Trypanosomatidae are responsible for a range of serious human diseases in tropical and subtropical areas of the world. […] Many of the disorders caused by trypanosomatids are fatal if left untreated, but most currently used drugs are inefficient and toxic.
Oxidative metabolism involving the mitochondrial tricarboxylic acid cycle and oxidative phosphorylation are repressed in these parasites, and recent RNA interference (RNAi) experiments have shown that even partial depletion of certain individual glycolytic enzymes can lead to the death of cultured parasites. One such glycolytic enzyme, phosphofructokinase (PFK), catalyzes the formation of fructose-1,6-bisphosphate (F1,6BP) and ADP from fructose-6-phosphate (F6P) and ATP, and in many metabolic circumstances makes an important contribution to the control of flux through the glycolytic pathway. As a specific glycolytic target, PFK is particularly attractive as it catalyzes the first irreversible step in glycolysis, and structural and kinetic studies have shown very substantial and essential differences from corresponding host enzymes, allowing for the discovery of parasite-selective inhibitors.
The goal of this screen is to find small-molecule inhibitors of T. brucei PFK using a biochemical assay that measures PFK activity as a function of ADP production. A luminescence-based assay for T. brucei PFK activity has been developed which uses luciferase to detect production of ADP. Traditional luciferase-based nucleotide detection reagents rely on ATP production as a direct substrate for the luciferase reaction; however, PFK catalyzes the transfer of a phosphate from ATP to F6P, resulting in the net depletion of ATP. To directly measure the ADP product of the PFK reaction, we used the ADP-Glo detection kit (Promega), which utilizes two separate reactions to 1) deplete all remaining uncatalyzed ATP and 2) convert all remaining ADP to ATP, which is then detected through a traditional luciferase-coupled reaction. Compounds were screened as a concentration-titration series that ranged from 57 uM to 0.7 nM.
NCGC Assay Protocol Summary:
Substrate buffer was dispensed into white, solid 1536-well plates at 3uL/well in 0.1M triethanolamine (TEA) buffer, pH 8.0, containing final concentrations of 5 mM MgCl2, 0.01% Tween20, 0.5 mM fructose-6-phosphate (F6P) and 0.1mM ATP. Then, 23 nL of compounds or DMSO were delivered to each well using a pin tool. One uL T. brucei PFK (0.1M TEA, 0.01% Tween20, 0.1% bovine serum albumin (BSA) and 1.25nM PFK, final concentrations) was then dispensed, and plates were incubated at room temperature for 45 min. The luminescent detection reagent, ADP-Glo (Promega), was then added in two steps: the first reagent, ADP-Glo (which converts remaining uncatalyzed ATP), was added at 2.5uL/well and incubated for ten minutes at room temperature, and the second component, Kinase Detection reagent (which converts ADP to ATP as a substrate for luciferase-based luminescence), was added immediately after at 5uL/well, followed by one final ten minute room temperature incubation. The plates were measured on a ViewLux plate reader for luminescent signal using a clear filter with a one second exposure. The %Activity was determined from the corrected luminescence values. As no specific T. brucei PFK inhibitors have been identified in the literature, 1x (1.25nM) and 0x PFK enzyme controls (untreated) were included to normalize %Activity of identified inhibitors; 0x enzyme values corresponded to 100%Activity (full inhibition), while 1x PFK enzyme values were used to normalize 0%Activity (no inhibition).
Concentration-response curves were fitted to the signals arising from the resulting luminescence. […]
(In general: In qHTS, concentration-response curves come from the screen itself.)
`COc1cc(NS(C)(=O)=O)ccc1Nc1c2ccccc2nc2ccccc12`: the call was inactive.
Consider `CC1(C)CCC(NC(=O)[C@@H](N)CCC(=O)O)CC1`, for which the compound was classed as inactive.
`C[N+]1(CCCCC[N+]2(C)CCCC2)CCCC1`: the call was inactive.
Still for that read-out and setting: with `CC(CCc1ccccc1)NCC(O)c1ccc(O)c(C(N)=O)c1` (stereo not given) the entry was “inactive”; with `N[C@H](CO)C(=O)O`, “inactive”.
For `N[C@@H](Cc1cnc[nH]1)C(=O)O`, the call was inactive.
For the compound `Oc1ccc(O)cc1`, the Potency was 10.7 µM (active).
For the compound `O=C1CCC(c2ccc(-n3ccnc3)cc2)=NN1`, the “activity change, negative = inhibition” value is -9.7%.
As for `CC(=O)O[C@H]1C[C@@H]2CC[C@@H]3[C@H](CC[C@@]4(C)[C@H]3C[C@H]([N+]3(C)CCCCC3)[C@@H]4OC(C)=O)[C@@]2(C)C[C@@H]1[N+]1(C)CCCCC1`, the compound was called inactive.
Regarding `CCC(NC(C)C)C(O)c1ccc(O)c(O)c1` (stereo not given), the outcome was inactive.
For the compound `COC(=O)[C@H]1[C@H]2C[C@H]3c4[nH]c5ccccc5c4CCN3C[C@H]2CC[C@@H]1O`, the outcome was inactive.
As to `CC[C@H](C)C(=O)O[C@H]1CCC=C2C=C[C@H](C)[C@H](CC[C@@H]3C[C@@H](O)CC(=O)O3)[C@H]21`, the compound was classed as inactive.
Regarding `C[C@]12CC[C@@H]3c4ccc(O)cc4CC[C@H]3[C@@H]1CC[C@@H]2O`, the result was inactive.
Turning to `O=C(O)c1cc2cc(Cc3cccnc3)ccc2o1`, the call was inactive.
In the case of `CNCCC=C1c2ccccc2CCc2ccccc21`, the call was inactive.
